Laboratory results from the antibiotic and cytotoxicity screens of Wong et al. (2023).
Out of some 39,000 compounds screened, about 3,300 (8.5%) were called active. The entries come from a sample that favours actives as a whole.

Tested on: HepG2
Experiment: cytotoxicity call (relative viability < 0.9)
Settings: 10 µM

Structure (SMILES)	cytotoxicity call
Cc1ccc(S(=O)(=O)N(C)C[C@@H]2Oc3cc(C#Cc4ccncc4)ccc3S(=O)(=O)N([C@@H](C)CO)C[C@H]2C)cc1	active
CO[C@@H]1CN(C)C(=O)c2cc(NC(=O)Nc3ccccc3)ccc2OC[C@@H](C)N(C(=O)CN(C)C)C[C@H]1C	inactive
CC(C)NC(=O)N(C)C[C@H]1Oc2ccc(NC(=O)Nc3ccc4c(c3)OCO4)cc2C(=O)N([C@H](C)CO)C[C@H]1C	inactive
CO[C@H](CN(C)C(=O)Nc1ccc(C(F)(F)F)cc1)[C@@H](C)CN(Cc1ccccc1Cl)[C@@H](C)CO	inactive
COCCN(C)C(=O)c1ccc2nnc([C@H]3CN(S(C)(=O)=O)CCN3C)n2c1	inactive
COc1ccc(NC(=O)Nc2ccc3c(c2)[C@H]2C[C@H](CC(=O)NCC(F)(F)F)O[C@H](CO)[C@H]2O3)cc1	inactive
CC[C@H]1OC(=O)[C@H](C)[C@@H](O[C@H]2C[C@@](C)(OC)[C@@H](O)[C@H](C)O2)[C@H](C)[C@@H](O[C@@H]2O[C@H](C)C[C@H](N(C)C)[C@H]2O)[C@](C)(O)C[C@@H](C)[C@@H]2N[C@@H](COCCOC)O[C@H]([C@H]2C)[C@]1(C)O	inactive
C[C@H](CO)N1C[C@H](C)[C@H](CN(C)Cc2ccc(C(F)(F)F)cc2)Oc2c(NC(=O)CCCCCC(=O)Nc3ccccc3N)cccc2C1=O	inactive
O=C(C[C@@H]1CC[C@H]2[C@@H](COC[C@@H](O)CN2S(=O)(=O)c2ccc(Cl)cc2)O1)N[C@H]1CCN(Cc2ccccc2)C1	inactive
C[C@@H]1CN([C@H](C)CO)C(=O)c2cc(NS(=O)(=O)c3ccc(Cl)cc3)ccc2O[C@@H](C)CCCCO[C@H]1CN(C)C(=O)Nc1ccc(C(F)(F)F)cc1	active
C[C@@H]1CCCCO[C@@H](CN(C)C(=O)Nc2ccc(C(F)(F)F)cc2)[C@H](C)CN([C@H](C)CO)C(=O)c2cc(NC(=O)Cc3ccccc3)ccc2O1	active
C[C@@H]1CCCCO[C@@H](CN(C)Cc2ccncc2)[C@H](C)CN([C@@H](C)CO)C(=O)c2cc(NC(=O)C3CCCCC3)ccc2O1	inactive
C[C@@H]1CCCCO[C@H](CN(C)C(=O)c2ccccc2)[C@@H](C)CN([C@H](C)CO)C(=O)c2cc(NC(=O)c3ccccc3)ccc2O1	inactive
C[C@@H]1CCCCO[C@@H](CN(C)CC2CCCCC2)[C@H](C)CN([C@H](C)CO)C(=O)c2cc(NC(=O)c3ccccc3)ccc2O1	inactive
CC(C)NC(=O)Nc1ccc2c(c1)C(=O)N([C@@H](C)CO)C[C@H](C)[C@@H](CN(C)Cc1ccc(C(F)(F)F)cc1)OCCCC[C@H](C)O2	active
CC(C)NC(=O)Nc1ccc2c(c1)C(=O)N([C@H](C)CO)C[C@@H](C)[C@@H](CN(C)C(=O)Nc1ccc3c(c1)OCO3)O2	inactive
Cc1noc(C)c1S(=O)(=O)Nc1ccc2c(c1)C(=O)N([C@H](C)CO)C[C@H](C)[C@@H](CN(C)S(=O)(=O)c1cn(C)cn1)OCCCC[C@H](C)O2	inactive
C[C@@H]1CCCCO[C@@H](CN(C)Cc2ccc3c(c2)OCO3)[C@@H](C)CN([C@@H](C)CO)C(=O)c2cc(NC(=O)Nc3ccc4c(c3)OCO4)ccc2O1	active
C[C@@H]1CN([C@@H](C)CO)C(=O)c2c(c3ccccc3n2C)-c2ccccc2CO[C@H]1CN(C)C(=O)Nc1cccc(C(F)(F)F)c1	active
C[C@@H]1CN([C@H](C)CO)C(=O)CCCn2cc(nn2)CO[C@H]1CN(C)C(=O)Nc1ccc(C(C)(C)C)cc1	inactive
C[C@H](CO)N1C[C@H](C)[C@@H](CN(C)C(=O)Nc2ccc(F)cc2)Oc2ccc(NS(C)(=O)=O)cc2CC1=O	inactive
NC[C@@H]1O[C@H](C23CC4CC(CC(C4)C2)C3)Cc2c1ccc(O)c2O	inactive

Structure (SMILES)	cytotoxicity call
COCC#Cc1ccc([C@@H]2[C@@H](CO)N3C(=O)CN(C(=O)CN4CCOCC4)C[C@H]23)cc1	inactive
C[C@H](CO)N1C[C@H](C)[C@H](CN(C)S(=O)(=O)c2cn(C)cn2)Oc2ncc(-c3cccc(F)c3)cc2C1=O	inactive
C[C@@H]1CCCCO[C@H](CN(C)C(=O)Nc2ccc(F)cc2)[C@H](C)CN([C@H](C)CO)C(=O)c2cc(NC(=O)c3ccncc3)ccc2O1	inactive
C[C@@H]1CCCCO[C@@H](CN(C)C(=O)Nc2cccc3ccccc23)[C@@H](C)CN([C@H](C)CO)C(=O)c2cc(NC(=O)C3CCCCC3)ccc2O1	inactive
C[C@H](CO)N1C[C@H](C)[C@H](CN(C)Cc2ccc(Oc3ccccc3)cc2)Oc2ccc(NC(=O)C3CCCCC3)cc2CC1=O	active
C[C@H]1CN([C@@H](C)CO)C(=O)c2cc(NC(=O)Cn3cnnn3)ccc2O[C@H]1CN(C)S(=O)(=O)c1ccc(Cl)cc1	inactive
C[C@H]1CCCCO[C@H](CN(C)C(=O)NC2CCCCC2)[C@@H](C)CN([C@@H](C)CO)C(=O)c2cc(NC(=O)c3ccncc3)ccc2O1	inactive
CN(C)S(=O)(=O)N1CCN(CC(=O)Nc2ccc(Br)cc2)CC1	inactive
C[C@@H]1CCCCO[C@@H](CN(C)C(=O)Nc2ccc3c(c2)OCO3)[C@H](C)CN([C@H](C)CO)C(=O)c2cc(NC(=O)Nc3ccccc3)ccc2O1	active
C[C@@H]1CN([C@H](C)CO)C(=O)c2cc(NC(=O)Nc3cccc4ccccc34)ccc2O[C@@H](C)CCCCO[C@@H]1CN(C)C(=O)NC1CCCCC1	inactive
C[C@H](CO)N1C[C@H](C)[C@@H](CN(C)Cc2ccncc2)OCCCC[C@H](C)Oc2ccc(NC(=O)Nc3ccc(C(F)(F)F)cc3)cc2C1=O	inactive
C[C@@H]1CN([C@H](C)CO)C(=O)c2cc(NC(=O)Nc3ccc(C(F)(F)F)cc3)ccc2O[C@H]1CN(C)C(=O)NC1CCCCC1	inactive
CO[C@H]1CN(C)C(=O)c2cc(NS(C)(=O)=O)ccc2OC[C@H](C)N(C(=O)C2CCCCC2)C[C@@H]1C	inactive
Cc1ccc(S(=O)(=O)N(C)C[C@H]2Oc3ccc(NS(=O)(=O)c4cccs4)cc3C(=O)N([C@H](C)CO)C[C@@H]2C)cc1	inactive
C[C@H](O)C#Cc1ccc2c(c1)O[C@H](CN(C)C(=O)c1ccncc1)[C@@H](C)CN([C@@H](C)CO)S2(=O)=O	inactive
NCCCC[C@H](NC(=O)[C@@H]1CCCN1C(=O)[C@@H]1CSSC[C@H](N)C(=O)N[C@@H](Cc2ccccc2)C(=O)N[C@@H](Cc2ccccc2)C(=O)NC(CCC(N)=O)C(=O)N[C@@H](CC(N)=O)C(=O)N1)C(=O)NCC(N)=O (some centres undefined)	inactive
O=C1c2cccc(O)c2C(=O)c2c(O)cccc21	active
CO[C@H]1C[C@@H]2CC[C@@H](C)[C@@](O)(O2)C(=O)C(=O)N2CCCC[C@H]2C(=O)O[C@H]([C@H](C)C[C@@H]2CC[C@@H](OC(=O)C(C)(CO)CO)[C@H](OC)C2)CC(=O)[C@H](C)/C=C(\C)[C@@H](O)[C@@H](OC)C(=O)[C@H](C)C[C@H](C)/C=C/C=C/C=C/1C	inactive
CNC[C@@H]1OCCCC[C@@H](C)Oc2ccc(NS(=O)(=O)c3cn(C)cn3)cc2C(=O)N([C@H](C)CO)C[C@@H]1C	inactive
C[C@@H]1CCCCO[C@H](CN(C)Cc2ccncc2)[C@H](C)CN([C@@H](C)CO)C(=O)c2cc(NC(=O)C3CCCCC3)ccc2O1	active
Cc1noc(C)c1NC(=O)N[C@H]1C=C[C@@H](CC(=O)N2CCN(C)CC2)O[C@@H]1CO	inactive
CC(C)NC(=O)Nc1cccc2c1O[C@H](CN(C)Cc1ccc3c(c1)OCO3)[C@H](C)CN([C@@H](C)CO)C2=O	inactive

Structure (SMILES)	cytotoxicity call
Cc1ccnc([C@@H](N)C2CC2)c1	inactive
Cc1ccc(S(=O)(=O)N(C)C[C@@H]2Oc3c(NS(=O)(=O)c4cccs4)cccc3C(=O)N([C@H](C)CO)C[C@@H]2C)cc1	active
C[C@H]1CN([C@@H](C)CO)C(=O)c2cc(NS(C)(=O)=O)ccc2O[C@H]1CN(C)S(=O)(=O)c1ccc(Cl)cc1	inactive
C[C@@H]1CN([C@H](C)CO)C(=O)c2cc(NC(=O)Nc3ccc4c(c3)OCO4)ccc2O[C@H]1CN(C)Cc1ccc(C(F)(F)F)cc1	inactive
Cc1noc(C)c1NC(=O)Nc1ccc2c(c1)C(=O)N([C@@H](C)CO)C[C@@H](C)[C@H](CN(C)S(=O)(=O)c1cccs1)OCCCC[C@@H](C)O2	inactive
COc1ccc([C@@H](N)c2ccccc2)cc1	inactive
Cc1noc(C)c1S(=O)(=O)Nc1ccc2c(c1)C(=O)N([C@@H](C)CO)C[C@H](C)[C@@H](CN(C)Cc1ccccc1)OCCCC[C@@H](C)O2	inactive
C[C@H]1CCCCO[C@H](CN(C)Cc2ccc(C(F)(F)F)cc2)[C@@H](C)CN([C@@H](C)CO)C(=O)c2cc(NC(=O)Nc3ccccc3)ccc2O1	active
C[C@H]1CN([C@@H](C)CO)C(=O)c2cc(NC(=O)Nc3ccc(C(F)(F)F)cc3)ccc2O[C@@H]1CN(C)S(=O)(=O)c1ccc(Cl)cc1	active
Cc1ccc(S(=O)(=O)N(C)C[C@H]2OCCCC[C@@H](C)Oc3ccc(NC(=O)NC4CCCCC4)cc3C(=O)N([C@H](C)CO)C[C@@H]2C)cc1	inactive
C[C@@H]1CN([C@H](C)CO)C(=O)c2cccc(NC(=O)c3ccc(-c4nccs4)cc3)c2O[C@@H]1CN(C)C(=O)Nc1cccc2ccccc12	inactive
C[C@H]1CN([C@@H](C)CO)C(=O)c2cc(NC(=O)Nc3cccc4ccccc34)ccc2O[C@@H]1CN(C)Cc1ccc(-c2ccccc2)cc1	active
Cc1noc(C)c1S(=O)(=O)Nc1ccc2c(c1)CC(=O)N([C@@H](C)CO)C[C@H](C)[C@H](CN(C)Cc1ccc3c(c1)OCO3)O2	inactive
C[C@@H]1CN([C@@H](C)CO)C(=O)c2cc(NC(=O)C3CC3)ccc2O[C@H]1CN(C)Cc1ccc(-c2ccccc2)cc1	inactive
COc1cccc(NC(=O)N(C)C[C@H]2Oc3ncc(Br)cc3C(=O)N([C@H](C)CO)C[C@H]2C)c1	inactive
C[C@@H]1CCCCO[C@H](CN(C)Cc2ccc3c(c2)OCO3)[C@H](C)CN([C@H](C)CO)C(=O)c2cc(NC(=O)Nc3ccc4c(c3)OCO4)ccc2O1	active
COC(=O)[C@@H](Cc1ccccc1)N[C@H](/C=C/C1CC1)[C@@H](O)CCn1cc(-c2cccc(/C=C/C(=O)NO)c2)nn1	inactive
C[C@@H]1CN([C@H](C)CO)C(=O)Cc2cc(NC(=O)Nc3cccc4ccccc34)ccc2O[C@@H]1CN(C)Cc1ccncc1	active
Cn1nnnc1-c1ccc(N)cc1	inactive
C[C@H](CO)N1C[C@H](C)[C@@H](CN(C)Cc2ccc(C(F)(F)F)cc2)Oc2ccc(NC(=O)Cc3cn(C)c4ccccc34)cc2C1=O	inactive
